Source: PubChem BioAssay
Pf Dd2 growth – Plasmodium falciparum Dd2 growth inhibition. P. falciparum Dd2 growth, SYBR Green, 72 h. Potency, µM (top dose mostly 28.9 µM), without a hit: at the highest dose activity, negative = inhibition, most hits filed as inhibitors. 120,000 compounds, 4.3% hits. AID 1347417; active = well fitted inhibition curve with a large enough effect;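 also: plate controls were DMSO vehicle for no effect and reference drug for full effect; nearly all actives have a fitted effect of over 65% in size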
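Infected erythrocytes (Dd2, 0.3% parasitemia, 2.5% hematocrit final) are added to compound in RPMI-1640/Albumax II medium, grown 72 h at 37C in low oxygen, then lysed with saponin/Triton-X containing SYBR Green and read by fluorescence.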
Starred values were filed as active, the others as inactive; [ ] = another dose, or the depositor's remark. This is one part of a sample in which hits are shown more often than they occur. Potency is read from the fitted curve at half-maximal effect.

CC(C)(C)OC(=O)N1CCC(c2c(C(=O)N3CCN(Cc4ccccc4)CC3)cnn2-c2ccc(Cl)cc2)CC1 was read as Pf Dd2 growth 11µM*.
`c1cncc(Nc2cc3c(cn2)CN(CC2CCOCC2)CCN3)c1` gave Pf Dd2 growth -13%[44.1 µM].
C[C@]1(CO)[C@H]2Cc3sc(-c4ccsc4)nc3[C@@H](CC(=O)NCc3ccco3)[C@]2(C)CC[C@H]1O was read as Pf Dd2 growth -23%.
Screening COc1ccc(NC(=O)Nc2cccn3nc(C(C)C)nc23)cc1 returned Pf Dd2 growth -23%.
Screening COc1ccccc1-c1cc([C@H]2CN3CC[C@H]2C[C@@H]3CNC(=O)CCC(=O)O)nc(C)n1 returned Pf Dd2 growth 2%.
Screening CC(C)c1noc(C2CCCN(C(=O)c3ccc4cccc(F)c4n3)C2)n1 (stereo not drawn) returned Pf Dd2 growth -2%.
`COc1ccc(C(=O)N2CCC3(CC2)OC(=O)N(Cc2ccc(NC(C)=O)cc2)C3(C)c2ccccc2)cn1` (stereo not drawn) gave Pf Dd2 growth -12%.
CCn1c(CN(C)C)nnc1C1CCN(C(=O)Cn2nc(C)cc2N)CC1 was read as Pf Dd2 growth 6%.
For COc1ccc2c(CNCc3ccccc3OC)c(C(=O)O)n(Cc3ccc(F)cc3Cl)c2c1 the results were Pf Dd2 growth 274%[0.0462 µM].
Screening COC(=O)CNC(=O)c1nc(-c2ccc(Cl)cc2)c2ccccn12 returned Pf Dd2 growth -5%[44.1 µM].
`O=C(Cc1c[nH]c2ncc(-c3cccnc3)cc12)NCCc1ccccc1` gave Pf Dd2 growth inactive.
COc1cc(F)ccc1-c1cc(C(=O)NCc2cccnc2)c2c(c1)ncn2C was read as Pf Dd2 growth 52%[44.1 µM].
`O=C(N[C@H]1[C@H](O)[C@H](O)C[C@@H]1c1cccnc1)c1ccccn1` gave Pf Dd2 growth 21%[44.1 µM].
CCc1cc(=O)n(CC(=O)Nc2ccccc2C)c(-c2cccc(F)c2)n1 was read as Pf Dd2 growth -13%.
COCCn1c(=O)n([C@H]2CCCN(C(=O)c3cnc(C)cn3)C2)c2ncccc21 was read as Pf Dd2 growth 22%.
For COc1ccc(-c2ccnc(N[C@H]3CO[C@H]4[C@@H]3OC[C@@H]4NC(=O)CC3(CC(=O)O)CCCC3)n2)cc1 the results were Pf Dd2 growth -4%.
`O=c1c2nc(-c3ccc(O)c(F)c3)ccc2ncn1-c1ccc(F)cc1F` gave Pf Dd2 growth -26%[44.1 µM].
For COCCN1CC(CO)C2(CCN(Cc3cccc(Cl)c3)CC2)C1 (stereo not drawn) the results were Pf Dd2 growth 10µM*.
Screening COc1ccc(CCNC(=O)C(=O)Nc2ccc(C)c(C)c2)cc1 returned Pf Dd2 growth 20%.
C[C@]1(O)CCN(C(=O)c2ccc(-c3cnco3)cc2)C[C@@H]1O was read as Pf Dd2 growth 0%.
`COc1ccc(C(=O)N2CCCC3(CN[S+](=O)([O-])c4ccccc4N3)C2)cc1` (stereo not drawn) gave Pf Dd2 growth -16%.
For CN(Cc1ccccc1)Cc1cn(C[C@H]2CC3CCN2C[C@@H]3C(=O)NCc2ccc(F)cc2)nn1 (stereo partly drawn) the results were Pf Dd2 growth 10µM*.
For CCC(=O)NCCC1CCN(C(=O)Nc2ccc(C)c(F)c2)CC1 the results were Pf Dd2 growth -18%.
For CC(=O)N1CCN(C(=O)C[C@@H]2C[C@@H](C(C)C)[C@H](CNC(=O)Nc3cccc(F)c3)C=C2C)CC1 the results were Pf Dd2 growth inactive.
`O=C1NC2(CCCN(Cc3cccnc3)C2)COc2ccccc21` (stereo not drawn) gave Pf Dd2 growth inactive.
For Cc1ccc(-n2ncc(C(=O)N3CCN(C(=O)c4ccco4)CC3)c2C2CCN(C(=O)OC(C)(C)C)CC2)cc1 the results were Pf Dd2 growth -19%.
CCCS(=O)(=O)NC[C@H]1C[C@@H]2CCN1C[C@@H]2c1cc(-c2ccccc2Br)nc(C)n1 was read as Pf Dd2 growth inactive.
`COC(=O)c1cc2sc(C)cc2n1Cc1ccccc1` gave Pf Dd2 growth -7%.
CCOC(=O)c1cc(-c2ccccc2)n(CCC(=O)Nc2cc(C)cc(C)c2)c1C was read as Pf Dd2 growth 3.2µM*.
CC[C@H]1CN(C(=O)Nc2cccc(C(F)(F)F)c2)CC[C@H]1CC(=O)N(C)CC#N was read as Pf Dd2 growth -9%[44.1 µM].
CCCCNC(=O)c1ccc2c(c1)N(CC)C(=O)c1ccccc1S2 was read as Pf Dd2 growth 1%.
For O=C(CCc1nc2ccccc2[nH]1)N1[C@H]2CC[C@@H]1c1cnc(-c3ccc(F)cc3)nc1C2 the results were Pf Dd2 growth 11µM*.
Screening CCCN(CCC)CC(O)Cn1cc(/C=C/C(=O)c2ccc(OC)cc2)c2ccccc21 (stereo not drawn) returned Pf Dd2 growth 3.2µM*.
COc1ccccc1Oc1ncccc1CNC(=O)c1ccccc1SC was read as Pf Dd2 growth -13%.
O=C(Cc1cccc(Cl)c1)NCc1c[nH]c2ncccc12 was read as Pf Dd2 growth -19%[44.1 µM].
For CCOc1ccccc1N1CCN(Cc2ccc(=O)n(CC)c2)CC1 the results were Pf Dd2 growth -7%.
For COc1cc(F)ccc1-c1ccnc2nc(CC(C)C)nn12 the results were Pf Dd2 growth -13%.
Cc1ccc(-c2nc3cc(Cl)ccc3o2)cc1NC(=O)c1cc([N+](=O)[O-])ccc1N1CCOCC1 was read as Pf Dd2 growth -3%.
Screening CCc1nc2c(c(-c3ccc(Cl)cc3)n1)CN(Cc1cccc(F)c1)CC2 returned Pf Dd2 growth 10µM*.
O=C(Nc1cccc(C(F)(F)F)c1)OC[C@H]1C[C@@H]2CCN1C[C@@H]2c1cc(C2CCCC2)nc(-c2ccncc2)n1 was read as Pf Dd2 growth 2.5µM*.
`CSc1cccc(NC(=O)NC[C@H]2C[C@@H]3CCN2C[C@@H]3CN(C)c2ccccc2)c1` gave Pf Dd2 growth 8.9µM*.
Screening O=C(c1ccncc1)N1CC[C@H](c2nnc(-c3ccccc3)o2)C1 returned Pf Dd2 growth 2%[44.1 µM].
For CCS(=O)(=O)Nc1ccc(C2(C(=O)Nc3cccc(F)c3C)CCCCC2)cc1 the results were Pf Dd2 growth 11µM*.
Screening CCC(C)NC(=O)C(NC(=O)c1cccs1)C1CCN(C(=O)c2ccccc2F)CC1 (stereo not drawn) returned Pf Dd2 growth -10%.
For COCc1ccc2c(c1)c(OC(C)(C)C(=O)NC1CCN(C)CC1)nn2CCC(C)C the results were Pf Dd2 growth -22%[44.1 µM].
`CS(=O)(=O)N1CCCN(C(=O)CCc2ccccc2)c2ccccc21` gave Pf Dd2 growth 6%.
CCCCNC(=O)C1c2ccccc2C(=O)N(Cc2ccccc2)C12CCCC2 (stereo not drawn) was read as Pf Dd2 growth -6%.
`Cn1cc(-c2cnc3[nH]cc(CC(=O)Nc4ccc(N5CCOCC5)cc4)c3c2)cn1` gave Pf Dd2 growth 45%[44.1 µM].
For CC(C)(C)c1ccc(-c2cc(C[C@H]3CNCC[C@H]3CC(=O)O)no2)cc1 the results were Pf Dd2 growth -18%[44.1 µM].
`CCc1nc2c(c(-c3ccc(O)cc3)n1)CN(Cc1ccc(OC)cc1)CC2` gave Pf Dd2 growth -17%.
For CC(C)(C)C(=O)N1CC[C@@H](CC(=O)O)[C@@H](CCN2CCOCC2)C1 the results were Pf Dd2 growth -17%[44.1 µM].
Screening COc1ccccc1C(=O)N1CCC(O)(c2ccccc2)[C@H](N(C)C)C1 (stereo partly drawn) returned Pf Dd2 growth inactive[5.79 µM].
`COc1ccc(Nc2cc(C(=O)NCCCN3CCN(c4ccccc4F)CC3)c3ccccc3n2)c(OC)c1` gave Pf Dd2 growth 10µM*.
